This note sets out measurements from PubChem BioAssay (NCI).

The structures appear in SMILES notation. “And” between values parts separate entries of the source, which are not always exact repeats. Equal values may be shown once. About 83,000 compounds went through this panel and 20% of them were active in at least one assay; those are over-represented in the sample as a whole.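 Interpretation: 100, growth as untreated; towards 0, rising growth inhibition; 0, no net growth; 0 to -100, cell death. Compounds scoring below 10 were considered active.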 The source made the active and inactive calls.

Assay in all cases: NCI-60 one-dose screen, 48 h (100 = growth as untreated, 0 = no growth, -100 = all killed)
The subject of one test is NCI-H23 lung. Particulars: 10 µM unless noted.
For another test, the system named is NCI-H226 lung. Conditions: 10 µM unless noted.
For another test, the system named is NCI-H322M lung. Particulars: 10 µM unless noted.
The subject of another test is HOP-62 NSCLC. Particulars: 10 µM unless noted.
A further test relates to HOP-92 NSCLC.
The test system of the next test is NCI-H522 lung. Particulars: 10 µM unless noted.
The test system of another test is A549/ATCC NSCLC. Particulars: 10 µM unless noted.
Another test deals with 786-0 renal. Conditions: 10 µM unless noted.
Another test concerns COLO 205 colon. Particulars: 10 µM unless noted.
A further test has as its system DU-145 prostate. Particulars: 10 µM unless noted.
Another test has as its system K-562 leukemia. Conditions: 10 µM unless noted.
The test system of a further test is MDA-MB-231 breast. Conditions: 10 µM unless noted.
The test system of the next test is RXF 393 renal. Conditions: 10 µM unless noted.
The subject of a further test is SF-268 CNS. Particulars: 10 µM unless noted.
In another test the test system is SF-295 CNS. Particulars: 10 µM unless noted.
For the next test, the system named is SF-539 CNS. Conditions: 10 µM unless noted.
Another test has as its system UACC-257 melanoma. Conditions: 10 µM unless noted.
The next test relates to M14 melanoma. Particulars: 10 µM unless noted.
A further test relates to HCT-15 colon. Conditions: 10 µM unless noted.
The test system of the next test is MALME-3M melanoma. Conditions: 10 µM unless noted.

Turning to `CCCCCCCCCCCC1CCCC(C)N1` (stereo not given), the growth with NCI-H23 lung was 71.4% (inactive); with NCI-H226 lung, 94.8% (inactive); with NCI-H322M lung, 127% (inactive); in the test on HOP-62 NSCLC, 86.5% (inactive); in the test on HOP-92 NSCLC (10 µM) it was 15.8% (inactive); in the test on NCI-H522 lung, -8.02% (active). The growth with A549/ATCC NSCLC was 97.2% (inactive); in the test on 786-0 renal, 67.3% (inactive); in the test on COLO 205 colon, -33% (active); in the test on DU-145 prostate it was 92.4% (inactive); with K-562 leukemia, 6.23% (active); in the test with MDA-MB-231 breast it was 72% (inactive). Further, the growth in the test on RXF 393 renal was 77.7% (inactive); in the test on SF-268 CNS, 73.5% (inactive); in the test on SF-295 CNS it was 100% (inactive); in the test with SF-539 CNS it was 97.5% (inactive); in the test on UACC-257 melanoma it was 77.3% (inactive); with M14 melanoma, 95.3% (inactive). The growth with HCT-15 colon was 27.7% (inactive).
For the compound `CC(=O)O[C@H]1C[C@@H]2OC3C=C(C)CCC3(C)[C@@]1(C)[C@@]21CO1` (stereo not given in full), the growth in the test with NCI-H23 lung is -32.5% (active) and -10.8% (active); with NCI-H226 lung, -24.8% (active); in the test with NCI-H322M lung, -19.5% (active); with HOP-62 NSCLC it was 17% (inactive) and -10.8% (active); in the test on HOP-92 NSCLC (10 µM) it was -21.3% (active) and -15.3% (active); in the test with NCI-H522 lung it was -46.4% (active) and -45.1% (active). Moreover, the growth was -9.42% (active) and -20.5% (active) in the test with A549/ATCC NSCLC; -15.6% (active) and -10.8% (active) in the test with 786-0 renal; -61.6% (active) and -70.2% (active) in the test on COLO 205 colon; -10.8% (active) and -37.3% (active) in the test with DU-145 prostate; 3.64% (active) and -17.5% (active) in the test with K-562 leukemia; -35.1% (active) and -36% (active) in the test with MALME-3M melanoma. For the same compound, the growth with MDA-MB-231 breast was -12.8% (active) and -34.4% (active); in the test with RXF 393 renal, -21.4% (active) and -34.9% (active); with SF-268 CNS, 1.16% (active) and -20.3% (active); in the test with SF-295 CNS, -26.1% (active) and 0.436% (active); in the test with SF-539 CNS it was -24.5% (active) and -26.6% (active); in the test on UACC-257 melanoma it was -26% (active) and -33.7% (active). Besides, the growth is -81.2% (active) and -64.8% (active) in the test on M14 melanoma; -0.358% (active) and -0.281% (active) in the test on HCT-15 colon.
In the case of `Oc1cc[c]([Hg][Cl])cc1`, the growth with NCI-H23 lung is 87.8% (inactive); in the test on NCI-H226 lung, 113% (inactive); in the test with NCI-H322M lung it was 93.4% (inactive); in the test on HOP-62 NSCLC it was 123% (inactive); in the test with HOP-92 NSCLC (10 µM), 161% (inactive); with NCI-H522 lung, -47% (active). The growth is 99.3% (inactive) in the test with A549/ATCC NSCLC; 102% (inactive) with 786-0 renal; 130% (inactive) with COLO 205 colon; 94.3% (inactive) in the test on DU-145 prostate; 60.2% (inactive) in the test with K-562 leukemia; 94.2% (inactive) in the test on MALME-3M melanoma. Besides, the growth in the test with RXF 393 renal is 116% (inactive); in the test on SF-268 CNS it was 95.4% (inactive); in the test on SF-295 CNS it was 113% (inactive); in the test with SF-539 CNS, 121% (inactive); in the test on UACC-257 melanoma, 99.6% (inactive); in the test with M14 melanoma, 91.1% (inactive). Moreover, in the test on HCT-15 colon, the growth is 91.4% (inactive).
For the compound `Cc1c(N)nc([C@H](CC(N)=O)NC[C@H](N)C(N)=O)nc1C(=O)N[C@H](C(=O)N[C@H](C)[C@@H](O)[C@H](C)C(=O)N[C@H](C(=O)NCCc1nc(-c2nc(C(=O)NCCC[S+](C)C)cs2)cs1)[C@@H](C)O)C(OC1OC(CO)C(O)C(O)C1OC1OC(CO)C(O)C(OC(N)=O)C1O)c1cnc[nH]1` (stereo not given in full), the growth is 37.9% [2.5 µM] (inactive) in the test on NCI-H23 lung; 37.2% [2.5 µM] (inactive) with NCI-H226 lung; 97.1% [2.5 µM] (inactive) in the test on NCI-H322M lung; 43.9% [2.5 µM] (inactive) in the test on HOP-62 NSCLC; -4.74% (active) in the test on HOP-92 NSCLC (2.5 µM); 57.3% [2.5 µM] (inactive) in the test with NCI-H522 lung. Moreover, the growth was 52.9% [2.5 µM] (inactive) in the test with A549/ATCC NSCLC; 27.9% [2.5 µM] (inactive) in the test on 786-0 renal; 87.7% [2.5 µM] (inactive) in the test on COLO 205 colon; 58.7% [2.5 µM] (inactive) with DU-145 prostate; 65.8% [2.5 µM] (inactive) with K-562 leukemia; 45.9% [2.5 µM] (inactive) in the test on MALME-3M melanoma. For the same compound, the growth in the test with MDA-MB-231 breast was 99.2% [2.5 µM] (inactive); in the test on RXF 393 renal, 20.5% [2.5 µM] (inactive); with SF-268 CNS, 61.6% [2.5 µM] (inactive); in the test with SF-295 CNS, 8.69% [2.5 µM] (active); with SF-539 CNS, -48.7% [2.5 µM] (active); in the test with UACC-257 melanoma, 31.9% [2.5 µM] (inactive). In addition, the growth with HCT-15 colon was 67.8% [2.5 µM] (inactive).
Consider `COc1cccc2c1cc([N+](=O)[O-])c1c(C(=O)O)cc3c(c12)OCO3`, for which the growth in the test with NCI-H23 lung is 56.4% (inactive) and 93% (inactive); in the test with NCI-H226 lung, 79.8% (inactive) and 107% (inactive); with NCI-H322M lung, 50.4% (inactive) and 99% (inactive); in the test with HOP-62 NSCLC, 82.4% (inactive) and 101% (inactive); in the test on HOP-92 NSCLC (10 µM), 84% (inactive); in the test with NCI-H522 lung, 35% (inactive) and 63.9% (inactive). Further, the growth in the test with A549/ATCC NSCLC is 76.6% (inactive) and 116% (inactive); in the test on 786-0 renal, 77.3% (inactive) and 98.8% (inactive); with COLO 205 colon, -25.3% (active) and -56.5% (active); with DU-145 prostate, 15.6% (inactive) and 118% (inactive); with K-562 leukemia, 73.5% (inactive) and 67.8% (inactive); with MALME-3M melanoma it was 106% (inactive) and 98.7% (inactive). Moreover, the growth in the test with MDA-MB-231 breast is 88.4% (inactive) and 106% (inactive); in the test on RXF 393 renal, 49.1% (inactive) and 101% (inactive); in the test on SF-268 CNS, 45.9% (inactive) and 113% (inactive); with SF-295 CNS, 44.9% (inactive) and 90.4% (inactive); in the test on SF-539 CNS, 71.9% (inactive) and 90% (inactive); in the test with UACC-257 melanoma, 97.7% (inactive) and 111% (inactive). Also, the growth in the test on M14 melanoma is 84.5% (inactive) and 99% (inactive); in the test with HCT-15 colon, 69.3% (inactive) and 105% (inactive).
For `CC1=C2C(=O)[C@H]3[C@@H](CC=C4C[C@@H](O)CC[C@@]43C)[C@@H]2CC[C@]12O[C@@H]1C[C@H](C)CN[C@H]1[C@H]2C`, the growth in the test on NCI-H23 lung is 106% (inactive); in the test with NCI-H226 lung it was 95.3% (inactive); in the test on NCI-H322M lung it was 86.4% (inactive); in the test on HOP-62 NSCLC, 50.9% (inactive); with A549/ATCC NSCLC, 89.7% (inactive); in the test with 786-0 renal, 127% (inactive). Besides, the growth in the test on COLO 205 colon was 103% (inactive); in the test with DU-145 prostate, 151% (inactive); with K-562 leukemia it was 154% (inactive); with MALME-3M melanoma it was 84.6% (inactive); with MDA-MB-231 breast, 105% (inactive); in the test with RXF 393 renal it was 98.8% (inactive). Moreover, the growth in the test on SF-268 CNS is 105% (inactive); in the test on SF-295 CNS it was 93.3% (inactive); in the test with SF-539 CNS, 101% (inactive); in the test on UACC-257 melanoma it was 104% (inactive); in the test with M14 melanoma, 92.9% (inactive); in the test on HCT-15 colon, 94.2% (inactive).
